Source: PubChem BioAssay AID1159580 (chemical genetic matrix, 2015)
Where “and” joins values, the source holds several entries; their conditions need not be identical. Equal entries are not always repeated. Screen size: about 5,500 compounds; about 2,000 (36%) were called active. Another 18% or so got no clear call; they are omitted. No stated cut-off is given here; in the data, active means normalized growth mostly below about 0.91 (no sharp cut-off); inconclusive means no clear call, values can overlap the other calls; inactive means mostly above about 0.92. Some of the results follow.

Assay: chemical genetic growth profiling, strain panel (AID 1159580);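 further: tested at 20 µM; growth read once vehicle control cultures reached saturation at 30 °C; 1 = growth at the plate median or of vehicle wells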
Settings: S. cerevisiae deletion strains, growth OD

Measured: normalized growth

N=c1ccn2c(n1)O[C@@H]1C2O[C@H](CO)[C@H]1O (stereo not given in full)
inactive: locus YAL021C, strain ccr4, stronger effect = lower value 1.02 | locus YAL026C, strain drs2, stronger effect = lower value 0.981 | locus YAL030W, strain snc1, stronger effect = lower value 0.987 | locus YBL061C, strain skt5, stronger effect = lower value 0.985 | locus YBR009C, strain hhf1, stronger effect = lower value 0.965 | locus YBR021W, strain FUR4, stronger effect = lower value 1.01 | locus YBR023C, strain chs3, stronger effect = lower value 0.99 | locus YBR171W, strain sec66, stronger effect = lower value 0.988 | locus YBR229C, strain ROT2, stronger effect = lower value 1 | locus YBR231C, strain swc5, stronger effect = lower value 0.98 | locus YBR279W, strain paf1, stronger effect = lower value 0.992 | locus YCL011C, strain gbp2, stronger effect = lower value 0.984 | locus YCL016C, strain dcc1, stronger effect = lower value 0.983 | locus YCL029C, strain bik1, stronger effect = lower value 1.01 | locus YCL061C, strain MRC1, stronger effect = lower value 0.988 | locus YCL069W, strain vba3, stronger effect = lower value 0.991 | locus YCR088W, strain abp1, stronger effect = lower value 0.993 | locus YDL005C, strain med2, stronger effect = lower value 0.992 | locus YDL035C, strain GPR1, stronger effect = lower value 1.01 | locus YDL040C, strain nat1, stronger effect = lower value 0.979 | locus YDL074C, strain BRE1, stronger effect = lower value 1.02 | locus YDL101C, strain DUN1, stronger effect = lower value 1.01 | locus YDL185W, strain tfp1, stronger effect = lower value 1.01 | locus YDL192W, strain arf1, stronger effect = lower value 1.01 | locus YDR001C, strain nth1, stronger effect = lower value 0.982 | locus YDR069C, strain doa4, stronger effect = lower value 0.962 | locus YDR101C, strain arx1, stronger effect = lower value 0.987 | locus YDR137W, strain rgp1, stronger effect = lower value 0.982 | locus YDR159W, strain sac3, stronger effect = lower value 0.939 | locus YDR162C, strain NBP2, stronger effect = lower value 1.01 | locus YDR195W, strain ref2 0.91 | locus YDR297W, strain sur2, stronger effect = lower value 0.996 | locus YDR318W, strain mcm21, stronger effect = lower value 1 | locus YDR334W, strain swr1, stronger effect = lower value 0.985 | locus YDR335W, strain msn5, stronger effect = lower value 0.979 | locus YDR388W, stronger effect = lower value 1.01 | locus YDR392W, strain spt3, stronger effect = lower value 0.83 | locus YDR502C, strain sam2, stronger effect = lower value 1.03 | locus YEL003W, strain gim4, stronger effect = lower value 0.984 | locus YEL037C, strain rad23, stronger effect = lower value 0.991 | locus YEL061C, strain CIN8 (second series), stronger effect = lower value 0.984 | locus YEL061C, strain CIN8, stronger effect = lower value 1.01 | locus YER015W, strain faa2, stronger effect = lower value 0.985 | locus YER016W, strain bim1, stronger effect = lower value 0.982 | locus YER110C, stronger effect = lower value 1.01 | locus YER111C, strain swi4, stronger effect = lower value 0.974 | locus YER155C, strain BEM2 (second series), stronger effect = lower value 0.949 | locus YER155C, strain BEM2, stronger effect = lower value 1 | locus YER167W, strain BCK2, stronger effect = lower value 1.01 | locus YFR010W, strain ubp6, stronger effect = lower value 0.975 | locus YGL078C, strain dbp3, stronger effect = lower value 1.01 | locus YGL086W, strain mad1, stronger effect = lower value 1.01 | locus YGL167C, strain pmr1, stronger effect = lower value 0.984 | locus YGL173C, strain kem1, stronger effect = lower value 0.981 | locus YGL227W, strain vid30, stronger effect = lower value 0.984 | locus YGL240W, strain doc1, stronger effect = lower value 0.959 | locus YGL248W, strain PDE1, stronger effect = lower value 1.01 | locus YGL253W, strain hxk2, stronger effect = lower value 0.981 | locus YGR078C, strain PAC10, stronger effect = lower value 1.01 | locus YGR135W, strain pre9, stronger effect = lower value 1.03 | locus YGR252W, strain gcn5, stronger effect = lower value 0.988 | locus YHR013C, strain ard1, stronger effect = lower value 0.939 | locus YHR027C, strain rpn1, stronger effect = lower value 0.989 | locus YHR030C, strain SLT2, stronger effect = lower value 1.01 and 0.988 | locus YHR079C, strain IRE1 (second series), stronger effect = lower value 1 | locus YHR079C, strain IRE1, stronger effect = lower value 0.985 | locus YHR094C, strain hxt1, stronger effect = lower value 1.01 | locus YHR129C, strain ARP1, stronger effect = lower value 0.997 | locus YHR142W, strain chs7, stronger effect = lower value 1.04 | locus YHR200W, strain rpn10, stronger effect = lower value 1.01 | locus YIL066C, strain RNR3, stronger effect = lower value 1.01 | locus YIL073C, strain SPO22, stronger effect = lower value 1.04 | locus YIL125W, strain kgd1, stronger effect = lower value 1 | locus YIR030C, strain dcg1, stronger effect = lower value 1.02 | locus YJL092W, strain hpr5, stronger effect = lower value 0.982 | locus YJL095W, strain BCK1 (second series), stronger effect = lower value 0.99 | locus YJL095W, strain BCK1, stronger effect = lower value 1.04 and 0.994 | locus YJL115W, strain asf1, stronger effect = lower value 1 | locus YJL129C, strain trk1, stronger effect = lower value 0.999 | locus YJL134W, strain LCB3, stronger effect = lower value 1.01 | locus YJL154C, strain vps35, stronger effect = lower value 0.988 | locus YJL164C, strain tpk1, stronger effect = lower value 1.01 | locus YJL166W, strain qcr8, stronger effect = lower value 0.99 | locus YJL168C, strain set2, stronger effect = lower value 1.01 | locus YJL187C, strain SWE1 (second series), stronger effect = lower value 1.02 | locus YJL187C, strain SWE1, stronger effect = lower value 0.984 | locus YJR043C, strain POL32, stronger effect = lower value 1.01 | locus YJR066W, strain TOR1, stronger effect = lower value 0.908 | locus YKL009W, strain mrt4, stronger effect = lower value 1.02 | locus YKL068W, stronger effect = lower value 1.01 | locus YKL085W, strain MDH1 (second series), stronger effect = lower value 1.02 | locus YKL085W, strain MDH1, stronger effect = lower value 1.02 | locus YKL160W, strain elf1, stronger effect = lower value 1.02 | locus YKL190W, strain CNB1, stronger effect = lower value 1.01 | locus YKR001C, strain vps1, stronger effect = lower value 1 | locus YKR026C, strain gcn3, stronger effect = lower value 0.989 | locus YKR091W, strain srl3, stronger effect = lower value 0.99 | locus YLL001W, strain dnm1, stronger effect = lower value 0.982 | locus YLL026W, stronger effect = lower value 0.987 | locus YLL041C, strain sdh2, stronger effect = lower value 0.992 | locus YLR027C, strain aat2, stronger effect = lower value 0.985 | locus YLR039C, strain RIC1, stronger effect = lower value 1 | locus YLR058C, strain SHM2, stronger effect = lower value 1.01 | locus YLR102C, strain apc9, stronger effect = lower value 1.01 | locus YLR113W, strain HOG1, stronger effect = lower value 0.989 | locus YLR221C, strain rsa3, stronger effect = lower value 1.01 | locus YLR258W, strain gsy2, stronger effect = lower value 0.984 | locus YLR262C, strain YPT6 (second series), stronger effect = lower value 1.01 | locus YLR262C, strain YPT6, stronger effect = lower value 1.02 | locus YLR268W, strain sec22, stronger effect = lower value 1 | locus YLR320W, strain mms22, stronger effect = lower value 0.971 | locus YLR330W, strain CHS5, stronger effect = lower value 1 | locus YLR342W, strain FKS1 (second series), stronger effect = lower value 1.01 | locus YLR342W, strain FKS1, stronger effect = lower value 0.985 | locus YLR357W, strain rsc2, stronger effect = lower value 0.95 | locus YLR370C, strain arc18, stronger effect = lower value 0.991 | locus YLR371W, strain rom2, stronger effect = lower value 1.01 | locus YLR384C, strain iki3, stronger effect = lower value 0.997 | locus YLR418C, strain cdc73, stronger effect = lower value 1.01 | locus YML016C, strain PPZ1, stronger effect = lower value 1.01 | locus YML032C, strain rad52, stronger effect = lower value 1 | locus YML120C, strain ndi1, stronger effect = lower value 1.01 | locus YML124C, strain tub3, stronger effect = lower value 1.01 | locus YMR058W, strain fet3, stronger effect = lower value 0.992 | locus YMR078C, strain ctf18, stronger effect = lower value 1.01 | locus YMR125W, strain sto1, stronger effect = lower value 0.951 | locus YMR129W, stronger effect = lower value 0.997 | locus YMR205C, strain PFK2, stronger effect = lower value 0.957 | locus YMR223W, strain ubp8, stronger effect = lower value 1.02 | locus YMR231W, strain pep5, stronger effect = lower value 0.991 | locus YMR307W, strain GAS1, stronger effect = lower value 1.02 | locus YNL067W, strain RPL9B, stronger effect = lower value 1.03 | locus YNL071W, strain lat1, stronger effect = lower value 0.994 | locus YNL153C, strain GIM3, stronger effect = lower value 1.02 | locus YNL183C, strain NPR1, stronger effect = lower value 0.941 | locus YNL209W, strain ssb2, stronger effect = lower value 1 | locus YNL233W, strain BNI4, stronger effect = lower value 1.01 | locus YNL248C, strain rpa49, stronger effect = lower value 1.01 | locus YNL250W, strain rad50, stronger effect = lower value 1 | locus YNL271C, strain bni1, stronger effect = lower value 1.02 | locus YNL298W, strain CLA4, stronger effect = lower value 1.01 | locus YNL307C, strain MCK1, stronger effect = lower value 1.01 | locus YNL322C, strain KRE1 (second series), stronger effect = lower value 1 | locus YNR049C, strain mso1, stronger effect = lower value 0.986 | locus YNR052C, strain pop2, stronger effect = lower value 1.02 | locus YOL006C, strain TOP1, stronger effect = lower value 1.09 | locus YOL012C, strain htz1 1.21 | locus YOL147C, strain pex11, stronger effect = lower value 1.01 | locus YOR001W, strain rrp6, stronger effect = lower value 1.01 | locus YOR061W, strain CKA2, stronger effect = lower value 1.01 | locus YOR069W, strain VPS5, stronger effect = lower value 1.01 | locus YOR070C, strain gyp1, stronger effect = lower value 0.995 | locus YOR080W, strain dia2, stronger effect = lower value 0.965 | locus YOR083W, strain WHI5, stronger effect = lower value 1.03 | locus YOR106W, strain vam3, stronger effect = lower value 1.02 | locus YOR136W, strain idh2, stronger effect = lower value 1.01 | locus YOR144C, strain elg1, stronger effect = lower value 1 | locus YOR184W, strain ser1, stronger effect = lower value 1.01 | locus YOR231W, strain MKK1, stronger effect = lower value 0.999 | locus YOR265W, strain rbl2, stronger effect = lower value 0.99 | locus YOR270C, strain vph1, stronger effect = lower value 0.983 | locus YOR290C, strain snf2, stronger effect = lower value 0.974 | locus YOR316C, strain cot1, stronger effect = lower value 1.02 | locus YPL051W, strain arl3, stronger effect = lower value 1 | locus YPL055C, strain LGE1, stronger effect = lower value 1.02 | locus YPL078C, strain atp4, stronger effect = lower value 1.01 | locus YPL106C, strain sse1, stronger effect = lower value 0.979 | locus YPL240C, strain hsp82, stronger effect = lower value 0.993 | locus YPL241C, strain CIN2, stronger effect = lower value 1.02 | locus YPL256C, strain CLN2, stronger effect = lower value 1.04 | locus YPR119W, strain clb2, stronger effect = lower value 1 | locus YPR141C, strain kar3, stronger effect = lower value 1.01 | locus YPR163C, strain tif3, stronger effect = lower value 1.01 | locus YPR167C, strain met16, stronger effect = lower value 1 | strain wtn01, stronger effect = lower value 1
